Records with an inconclusive call do not appear. Calls of active or inactive are those of the source. How the source made its calls, unless noted: active means hit-call score of the fitted dose curve at least 0.9, where 1 is the maximum; inconclusive means response in the unintended direction; inactive means score below 0.9.
How the values were obtained:
[1] = target: human Peroxisome Proliferator-activated Receptor delta (PPARd), PPARD (gene 5467) (UniProt Q03181); test: ATG_PPARd_TRANS: Attagene TRANS-FACTORIAL HepG2 Assay for human Peroxisome Proliferator-activated Receptor delta (PPARd) (AID 2283002)
Chain of human Peroxisome Proliferator-activated Receptor delta (PPARd), PPARD (gene 5467) (Q03181 whole entry, looked up, the tested form may be a part): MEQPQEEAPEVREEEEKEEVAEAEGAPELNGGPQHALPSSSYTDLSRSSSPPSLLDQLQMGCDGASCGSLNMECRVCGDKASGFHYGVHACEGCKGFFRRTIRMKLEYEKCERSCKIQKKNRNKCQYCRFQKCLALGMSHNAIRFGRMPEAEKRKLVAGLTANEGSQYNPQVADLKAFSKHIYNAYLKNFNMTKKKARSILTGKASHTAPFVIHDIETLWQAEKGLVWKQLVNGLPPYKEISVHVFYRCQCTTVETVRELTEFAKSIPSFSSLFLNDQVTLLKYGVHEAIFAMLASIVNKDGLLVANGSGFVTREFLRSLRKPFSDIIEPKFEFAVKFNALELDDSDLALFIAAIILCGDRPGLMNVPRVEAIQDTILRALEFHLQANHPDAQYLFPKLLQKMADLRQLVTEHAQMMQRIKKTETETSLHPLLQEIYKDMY
In short: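 Transient HepG2 transfection (multiple GAL4-UAS RTUs, chimeric receptor-Gal4); 24 h dosing; total RNA → oligo(dT) RT → PCR → 6-FAM primer extension → HpaI cut → CE. Positive direction vs DMSO.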

[2] = target: Nuclear receptor subfamily 1 group I member 2 (Homo sapiens) (UniProt O75469); test: ATG_PXR_TRANS: Attagene TRANS-FACTORIAL HepG2 Assay for human Pregnane X Receptor (PXR) (AID 2283008)
Chain of Nuclear receptor subfamily 1 group I member 2 (Homo sapiens) (O75469 whole entry, looked up, the tested form may be a part): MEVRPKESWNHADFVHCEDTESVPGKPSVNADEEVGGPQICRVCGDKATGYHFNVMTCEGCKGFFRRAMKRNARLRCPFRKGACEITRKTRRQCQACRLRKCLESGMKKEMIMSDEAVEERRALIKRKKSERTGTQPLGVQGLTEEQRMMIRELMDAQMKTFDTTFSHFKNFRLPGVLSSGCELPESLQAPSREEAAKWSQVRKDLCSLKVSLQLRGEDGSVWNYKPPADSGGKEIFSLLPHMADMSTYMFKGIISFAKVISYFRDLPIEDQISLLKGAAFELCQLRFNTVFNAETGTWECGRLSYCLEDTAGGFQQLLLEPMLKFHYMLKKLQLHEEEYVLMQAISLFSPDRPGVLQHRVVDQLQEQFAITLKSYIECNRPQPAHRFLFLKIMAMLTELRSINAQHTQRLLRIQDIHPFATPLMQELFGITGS
In short: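 Trans-factorial format: exogenous NR-Gal4 fusion activity, not endogenous factor, in transfected human HepG2 liver cells. After 24 h dosing, RNA isolated, reverse-transcribed, amplified and resolved by capillary electrophoresis; induction scored versus DMSO.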

[3] = target: human Retinoid X Receptor beta (RXRb), RXRB (gene 6257) (UniProt P28702); test: ATG_RXRb_TRANS: Attagene TRANS-FACTORIAL HepG2 Assay for human Retinoid X Receptor beta (RXRb) (AID 2283013)
Chain of human Retinoid X Receptor beta (RXRb), RXRB (gene 6257) (P28702 whole entry, looked up, the tested form may be a part): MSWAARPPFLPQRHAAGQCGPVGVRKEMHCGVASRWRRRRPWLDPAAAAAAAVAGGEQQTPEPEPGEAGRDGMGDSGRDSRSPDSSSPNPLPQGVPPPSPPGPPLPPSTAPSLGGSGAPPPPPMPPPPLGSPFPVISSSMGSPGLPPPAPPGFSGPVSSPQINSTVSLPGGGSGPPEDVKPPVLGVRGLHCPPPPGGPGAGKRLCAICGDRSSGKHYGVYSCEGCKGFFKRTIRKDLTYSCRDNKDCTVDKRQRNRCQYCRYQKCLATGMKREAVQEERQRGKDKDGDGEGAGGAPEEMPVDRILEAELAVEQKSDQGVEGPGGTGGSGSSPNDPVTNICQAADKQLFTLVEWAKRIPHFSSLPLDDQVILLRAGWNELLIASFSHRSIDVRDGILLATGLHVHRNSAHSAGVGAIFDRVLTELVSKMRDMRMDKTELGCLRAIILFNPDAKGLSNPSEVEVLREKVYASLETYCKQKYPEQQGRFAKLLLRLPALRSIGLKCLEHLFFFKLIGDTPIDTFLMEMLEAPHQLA
In short: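 Chimeric receptor-Gal4 activity was assessed in transiently transfected human HepG2 cells after 24 h exposure. Transcripts from GAL4-UAS reporters were quantified by fluorescent RT-PCR and capillary electrophoresis, with DMSO as negative control and baseline.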

[4] = target: human Thyroid Receptor alpha (THRa1), THRA (gene 7067) (UniProt P10827); test: ATG_THRa1_TRANS: Attagene TRANS-FACTORIAL HepG2 Assay for human Thyroid Receptor alpha (THRa1) (AID 2283014)
Chain of human Thyroid Receptor alpha (THRa1), THRA (gene 7067) (P10827 whole entry, looked up, the tested form may be a part): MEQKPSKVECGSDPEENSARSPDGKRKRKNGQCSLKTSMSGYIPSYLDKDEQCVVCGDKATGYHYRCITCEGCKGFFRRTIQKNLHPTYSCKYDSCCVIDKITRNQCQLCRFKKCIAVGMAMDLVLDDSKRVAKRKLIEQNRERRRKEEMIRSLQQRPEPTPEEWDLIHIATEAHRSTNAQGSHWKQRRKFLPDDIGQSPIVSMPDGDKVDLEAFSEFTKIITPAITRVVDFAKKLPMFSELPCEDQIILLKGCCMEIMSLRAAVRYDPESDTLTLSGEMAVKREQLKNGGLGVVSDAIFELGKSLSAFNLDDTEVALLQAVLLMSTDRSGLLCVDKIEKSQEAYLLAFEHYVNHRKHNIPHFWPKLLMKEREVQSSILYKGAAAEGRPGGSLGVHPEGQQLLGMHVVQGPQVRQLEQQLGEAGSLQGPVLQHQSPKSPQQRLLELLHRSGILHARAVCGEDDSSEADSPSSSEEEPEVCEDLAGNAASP
In short: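 Transient HepG2 transfection, NR-Gal4 chimera driving GAL4-UAS reporters; 24 h compound exposure; total RNA, oligo(dT) RT, PCR, fluorescent primer extension, capillary electrophoresis. Upward direction vs DMSO control.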

[5] = target: human RAR-related Orphan Receptor beta (RORb), RORB (gene 6096) (UniProt Q92753); test: ATG_RORb_TRANS: Attagene TRANS-FACTORIAL HepG2 Assay for human RAR-related Orphan Receptor beta (RORb) (AID 2283010)
Chain of human RAR-related Orphan Receptor beta (RORb), RORB (gene 6096) (Q92753 whole entry, looked up, the tested form may be a part): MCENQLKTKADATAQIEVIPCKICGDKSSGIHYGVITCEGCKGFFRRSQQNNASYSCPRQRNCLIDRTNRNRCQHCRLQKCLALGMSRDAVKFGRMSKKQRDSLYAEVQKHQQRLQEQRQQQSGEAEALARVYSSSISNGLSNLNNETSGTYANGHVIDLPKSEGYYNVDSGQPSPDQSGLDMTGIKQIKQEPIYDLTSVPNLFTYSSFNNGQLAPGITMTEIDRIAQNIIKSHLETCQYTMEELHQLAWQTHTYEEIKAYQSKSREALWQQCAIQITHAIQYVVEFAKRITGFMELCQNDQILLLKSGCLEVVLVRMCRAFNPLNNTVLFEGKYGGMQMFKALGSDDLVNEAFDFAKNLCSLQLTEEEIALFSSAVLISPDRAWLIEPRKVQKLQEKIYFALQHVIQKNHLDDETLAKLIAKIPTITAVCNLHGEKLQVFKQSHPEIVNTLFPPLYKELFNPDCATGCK
In short: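 Transfect HepG2 with multiple GAL4-UAS reporter transcription units; dose chemicals for 24 h; isolate RNA, reverse-transcribe and PCR-amplify reporter sequences; label, digest and resolve fragments by capillary electrophoresis; fit increases relative to DMSO.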

[6] = target: Retinoic acid receptor RXR-alpha (Homo sapiens) (UniProt P19793); test: ATG_RXRa_TRANS: Attagene TRANS-FACTORIAL HepG2 Assay for human Retinoid X Receptor alpha (RXRa) (AID 2283012)
Chain of Retinoic acid receptor RXR-alpha (Homo sapiens) (P19793 whole entry, looked up, the tested form may be a part): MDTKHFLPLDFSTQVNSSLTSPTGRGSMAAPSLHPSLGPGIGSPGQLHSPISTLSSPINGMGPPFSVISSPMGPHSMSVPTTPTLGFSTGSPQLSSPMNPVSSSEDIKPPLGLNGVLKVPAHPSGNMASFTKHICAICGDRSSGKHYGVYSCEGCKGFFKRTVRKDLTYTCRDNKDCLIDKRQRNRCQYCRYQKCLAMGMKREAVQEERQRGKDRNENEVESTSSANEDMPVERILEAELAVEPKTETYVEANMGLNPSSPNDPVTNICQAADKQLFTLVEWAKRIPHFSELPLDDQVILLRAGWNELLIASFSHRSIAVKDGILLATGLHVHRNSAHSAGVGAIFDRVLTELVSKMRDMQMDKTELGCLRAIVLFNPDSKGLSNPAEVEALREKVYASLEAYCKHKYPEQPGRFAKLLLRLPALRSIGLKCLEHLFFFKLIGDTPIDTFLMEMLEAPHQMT
In short: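 Measures exogenous chimeric NR-GAL4 activity in transfected HepG2 liver cells after 24 h of dosing. Induced reporter mRNA was detected by RT-PCR with capillary electrophoresis, and gain of signal was analysed against DMSO.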

[7] = target: Peroxisome proliferator-activated receptor gamma (Homo sapiens) (UniProt P37231); test: ATG_PPARg_TRANS: Attagene TRANS-FACTORIAL HepG2 Assay for human Peroxisome Proliferator-activated Receptor-gamma (PPARg) (AID 2283007)
Chain of Peroxisome proliferator-activated receptor gamma (Homo sapiens) (P37231 whole entry, looked up, the tested form may be a part): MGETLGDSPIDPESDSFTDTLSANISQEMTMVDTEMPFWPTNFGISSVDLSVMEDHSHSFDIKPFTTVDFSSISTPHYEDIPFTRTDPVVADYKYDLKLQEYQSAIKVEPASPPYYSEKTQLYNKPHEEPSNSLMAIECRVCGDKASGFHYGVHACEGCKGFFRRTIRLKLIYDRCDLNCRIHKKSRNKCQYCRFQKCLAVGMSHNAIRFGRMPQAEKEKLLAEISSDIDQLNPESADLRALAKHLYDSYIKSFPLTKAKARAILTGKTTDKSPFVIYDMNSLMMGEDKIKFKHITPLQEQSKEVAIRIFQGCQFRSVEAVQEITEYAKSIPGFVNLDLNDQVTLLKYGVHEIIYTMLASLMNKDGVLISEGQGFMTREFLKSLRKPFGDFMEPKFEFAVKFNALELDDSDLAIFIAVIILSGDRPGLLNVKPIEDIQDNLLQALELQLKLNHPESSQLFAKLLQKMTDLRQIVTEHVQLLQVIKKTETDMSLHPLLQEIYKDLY
In short: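 Read-out: reporter mRNA induction, detected by fluorescence after RT-PCR and capillary electrophoresis. Transiently transfected human HepG2 liver cells carrying a chimeric NR-Gal4 construct were dosed for 24 h; activity was fitted upward relative to DMSO.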

[8] = target: human RAR-related Orphan Receptor gamma (RORg), RORC (gene 6097) (UniProt P51449); test: ATG_RORg_TRANS: Attagene TRANS-FACTORIAL HepG2 Assay for human RAR-related Orphan Receptor gamma (RORg) (AID 2283011);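 on AC50: potency for induction of reporter transcripts above DMSO so activators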
Chain of human RAR-related Orphan Receptor gamma (RORg), RORC (gene 6097) (P51449 whole entry, looked up, the tested form may be a part): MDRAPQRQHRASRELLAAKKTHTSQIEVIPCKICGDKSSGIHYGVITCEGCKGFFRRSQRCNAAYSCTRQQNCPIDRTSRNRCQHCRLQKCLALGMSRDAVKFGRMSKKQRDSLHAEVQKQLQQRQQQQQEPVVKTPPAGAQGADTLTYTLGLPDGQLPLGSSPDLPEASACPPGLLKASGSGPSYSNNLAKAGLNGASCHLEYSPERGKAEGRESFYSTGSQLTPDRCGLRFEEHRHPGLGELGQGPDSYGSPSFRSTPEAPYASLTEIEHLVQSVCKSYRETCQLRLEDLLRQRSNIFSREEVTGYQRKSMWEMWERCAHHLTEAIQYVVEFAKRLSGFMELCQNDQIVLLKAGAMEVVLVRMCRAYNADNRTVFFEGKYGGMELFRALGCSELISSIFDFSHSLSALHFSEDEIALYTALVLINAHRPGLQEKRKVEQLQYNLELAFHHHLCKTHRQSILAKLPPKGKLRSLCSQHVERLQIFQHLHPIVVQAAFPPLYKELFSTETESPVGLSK
In short: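 Transient MRTU transfection of HepG2 (TRANS format, exogenous NR-Gal4 chimera). 24 h dosing. Total RNA → oligo(dT) RT → PCR → 6-FAM labelling → HpaI cut → CE. Gain vs DMSO.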

[9] = target: Retinoic acid receptor alpha (Homo sapiens) (UniProt P10276); test: ATG_RARa_TRANS: Attagene TRANS-FACTORIAL HepG2 Assay for human Retinoic Acid Receptor alpha (RARa) (AID 2283005)
Chain of Retinoic acid receptor alpha (Homo sapiens) (P10276 whole entry, looked up, the tested form may be a part): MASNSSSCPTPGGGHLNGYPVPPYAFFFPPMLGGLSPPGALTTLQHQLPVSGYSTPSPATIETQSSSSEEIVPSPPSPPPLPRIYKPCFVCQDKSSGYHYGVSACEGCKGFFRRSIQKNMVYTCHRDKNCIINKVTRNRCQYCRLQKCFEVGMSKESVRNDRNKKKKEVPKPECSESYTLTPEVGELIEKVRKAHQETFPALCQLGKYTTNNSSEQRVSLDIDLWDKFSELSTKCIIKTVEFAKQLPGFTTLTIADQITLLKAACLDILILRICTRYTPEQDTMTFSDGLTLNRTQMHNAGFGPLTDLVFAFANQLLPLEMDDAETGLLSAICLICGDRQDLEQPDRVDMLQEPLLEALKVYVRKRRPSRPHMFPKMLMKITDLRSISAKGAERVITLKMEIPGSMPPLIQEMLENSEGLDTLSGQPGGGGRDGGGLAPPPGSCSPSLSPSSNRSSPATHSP
In short: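 Reporter transcripts, measured by RT-PCR with fluorescent labeling and capillary electrophoresis after 24 h dosing, reflect activity of an exogenous human RARa–GAL4 fusion in transiently transfected HepG2. Fitted for increase relative to DMSO.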

[10] = target: human Retinoic Acid Receptor beta (RARb), RARB (gene 5915) (UniProt P10826); test: ATG_RARb_TRANS: Attagene TRANS-FACTORIAL HepG2 Assay for human Retinoic Acid Receptor beta (AID 2283004)
Chain of human Retinoic Acid Receptor beta (RARb), RARB (gene 5915) (P10826 whole entry, looked up, the tested form may be a part): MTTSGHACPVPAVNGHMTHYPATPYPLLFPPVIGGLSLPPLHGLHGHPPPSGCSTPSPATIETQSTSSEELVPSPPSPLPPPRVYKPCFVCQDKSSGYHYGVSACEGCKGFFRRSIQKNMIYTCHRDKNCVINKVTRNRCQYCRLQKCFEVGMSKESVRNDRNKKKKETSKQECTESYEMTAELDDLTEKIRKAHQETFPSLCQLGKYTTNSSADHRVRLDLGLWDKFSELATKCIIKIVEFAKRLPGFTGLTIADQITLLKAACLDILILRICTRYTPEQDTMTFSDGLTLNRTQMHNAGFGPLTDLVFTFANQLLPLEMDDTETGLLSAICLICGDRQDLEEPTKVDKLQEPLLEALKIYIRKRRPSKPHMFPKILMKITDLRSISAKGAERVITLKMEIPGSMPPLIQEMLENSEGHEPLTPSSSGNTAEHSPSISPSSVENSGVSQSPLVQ
In short: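 Readout is reporter mRNA induction: RNA reverse-transcribed, PCR-amplified, FAM-labelled, HpaI-cut and resolved by capillary electrophoresis. Transiently transfected HepG2 cells carrying exogenous NR–Gal4 chimeras were dosed for 24 h; activity fitted upward relative to DMSO.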

[11] = read-out: Intercellular Adhesion Molecule 1 (ICAM1), ICAM1 (gene 3383); test: BSK_3C_ICAM1: BioMAP Diversity Plus: 3C Assay for Intercellular Adhesion Molecule 1 (ICAM1) Biomarker Activity (AID 2283003; active means hit-call score of the fitted dose curve at least 0.9, where 1 is the maximum; inactive means score below 0.9); details: primary human endothelial cells (HUVEC); actives raise or lower the signal
In short: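 Chemicals are dosed onto primary human umbilical vein endothelium (3C system). After 24 h, ICAM-1 is measured by ELISA, and responses are fitted bidirectionally relative to DMSO.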

[12] = BSK_3C_Proliferation: Cell Proliferation Assessment in the BioMAP Diversity Plus: 3C Assay (AID 2283006; active means hit-call score of the fitted dose curve at least 0.9, where 1 is the maximum; inactive means score below 0.9); details: primary human endothelial cells (HUVEC)
In short: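 Cells (human umbilical vein endothelial, sub-confluent) receive test chemical; after 48 h they are fixed in 10% trichloroacetic acid, stained with 0.1% SRB and read at 560 nm. Activity is referenced to DMSO, fitting increases and decreases.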

[13] = read-out: Interleukin-1 alpha (IL1a), IL1A (gene 3552); test: BSK_BE3C_IL1a: BioMAP Diversity Plus: BE3C Assay for Interleukin-1 alpha (IL1a) Biomarker Activity (AID 2283016; active means hit-call score of the fitted dose curve at least 0.9, where 1 is the maximum; inactive means score below 0.9); details: primary human bronchial epithelial cells; actives raise or lower the signal
In short: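 Signal from IL-1a ELISA, taken 24 h after chemical dosing of human bronchial epithelial cells, is compared with DMSO as baseline using bidirectional curve fitting.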

[14] = read-out: Monocyte Chemoattractant Protein-1 (MCP1), CCL2 (gene 6347); test: BSK_3C_MCP1: BioMAP Diversity Plus: 3C Assay for Monocyte Chemoattractant Protein-1 (MCP1) Biomarker Activity (AID 2283017; active means hit-call score of the fitted dose curve at least 0.9, where 1 is the maximum; inactive means score below 0.9); details: primary human endothelial cells (HUVEC); actives raise or lower the signal
In short: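 HUVEC, 3C system; 24 h chemical exposure; MCP-1 by ELISA; bidirectional curve fit vs DMSO baseline.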

[15] = read-out: Monocyte Chemoattractant Protein-1 (MCP1), CCL2 (gene 6347); test: BSK_4H_MCP1: BioMAP Diversity Plus: 4H Assay for Monocyte Chemoattractant Protein-1 (MCP1) Biomarker Activity (AID 2283018; active means hit-call score of the fitted dose curve at least 0.9, where 1 is the maximum; inactive means score below 0.9); details: primary human endothelial cells (HUVEC); actives raise or lower the signal
In short: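 Endothelial cells from umbilical vein were treated with test chemical, then after 24 h MCP-1 levels were quantified by ELISA; endpoint values came from bidirectional fitting with DMSO as baseline of activity.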

[16] = read-out: Human Leukocyte Antigen - DR isotype (HLADR), HLA-DRA (gene 3122); test: BSK_3C_HLADR: BioMAP Diversity Plus: 3C Assay for Human Leukocyte Antigen - DR isotype (HLADR) Biomarker Activity (AID 2283019; active means hit-call score of the fitted dose curve at least 0.9, where 1 is the maximum; inactive means score below 0.9;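 further: ELISA of cell-surface HLA-DR on HUVEC 24 h after dosing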); details: primary human endothelial cells (HUVEC); actives raise or lower the signal
In short: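 HUVEC, 3C stimulation, 24 h post-dose; HLA-DR by ELISA; bidirectional curve fit vs DMSO baseline; gain or loss of signal scored.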

[17] = read-out: Interleukin-8 (IL8), CXCL8 (gene 3576); test: BSK_3C_IL8: BioMAP Diversity Plus: 3C Assay for Interleukin-8 (IL8) Biomarker Activity (AID 2283020; active means hit-call score of the fitted dose curve at least 0.9, where 1 is the maximum; inactive means score below 0.9); details: primary human endothelial cells (HUVEC); actives raise or lower the signal
In short: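 Endothelial primary cells of human umbilical vein origin are dosed with chemical; after 24 h the IL-8 biomarker is measured by ELISA, and concentration–response is fitted in both directions versus DMSO.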

[18] = read-out: Monokine induced gamma interferon (MIG), CXCL9 (gene 4283); test: BSK_3C_MIG: BioMAP Diversity Plus: 3C Assay for Monokine induced gamma interferon (MIG) Biomarker Activity (AID 2283021; active means hit-call score of the fitted dose curve at least 0.9, where 1 is the maximum; inactive means score below 0.9); details: primary human endothelial cells (HUVEC); actives raise or lower the signal
In short: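 Endothelial primary cells (human umbilical vein) are dosed with test chemical in the 3C system. MIG levels are measured by ELISA at 24 h and fitted in both directions relative to DMSO.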

[19] = read-out: E-selectin (Homo sapiens) (UniProt P16581); test: BSK_3C_Eselectin: BioMAP Diversity Plus: 3C Assay for Eselectin Biomarker Activity (AID 2283015; active means hit-call score of the fitted dose curve at least 0.9, where 1 is the maximum; inactive means score below 0.9;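 further: cell surface E-selectin protein quantified by ELISA 24 h after dosing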); details: primary human endothelial cells (HUVEC); actives raise or lower the signal
In short: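 HUVEC, 3C stimulation; compound exposure 24 h; E-selectin by ELISA; gain- or loss-of-signal fitted bidirectionally vs DMSO baseline.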

Measured: AC50

CC(C)(C)NC(N)=O
inactive: [1] | [2] | [3] | [4]

CCCC1CCC(=O)O1 (stereo not drawn)
inactive: [1] | [2] | [5] | [6]

Nc1ccc(F)c([N+](=O)[O-])c1
inactive: [1] | [7] | [8] | [3] | [4]

FC1(F)C(F)(F)C(F)(F)C2(F)C(F)(C1(F)F)C(F)(F)C(F)(F)C1(F)C(F)(F)C(F)(F)C(F)(F)C(F)(F)C12F (stereo not drawn)
inactive: [1] | [2] | [4]

CC(C)(N)CO
inactive: [2] | [6] | [3]

CN1Cc2c(N)cccc2C(c2ccccc2)C1 (stereo not drawn)
inactive: [9] | [7] | [2] | [6]

CCCCCNCCCCC
inactive: [7] | [2]

Nc1cc(N)cc(C(=O)O)c1
inactive: [8] | [6] | [4]

CC(=O)OCC=Cc1ccccc1
active: [7] 9.38 µM
inactive: [2] | [8]

CCCCN
inactive: [7] | [5] | [3] | [4]

C=O
inactive: [10] | [9] | [2] | [6] | [3] | [4]

CC(=O)OCCOC(C)=O
inactive: [5] | [8] | [6] | [4]

CC(C)C1CCC(O)CC1 (stereo not drawn)
inactive: [7] | [2] | [6] | [4]

O=[N+]([O-])c1ccc(C=Cc2ccc([N+](=O)[O-])cc2S(=O)(=O)O)c(S(=O)(=O)O)c1
inactive: [7] | [5] | [4]

COc1c(Cl)c(Cl)c(Cl)c(Cl)c1Cl
active: [2] 10.3 µM | [6] 29.1 µM | [3] 6.22 µM
inactive: [4]

CO[Si](CCCn1c(=O)n(CCC[Si](OC)(OC)OC)c(=O)n(CCC[Si](OC)(OC)OC)c1=O)(OC)OC
inactive: [10] | [7] | [2] | [6] | [3] | [4]

CC(C)(C)c1cc(CCC(=O)NN)cc(C(C)(C)C)c1O
inactive: [2] | [3]

O=C(O)c1cn(-c2ccc(F)cc2)c2cc(N3CCNCC3)c(F)cc2c1=O
not listed: [1] | [2] | [5] | [6] | [7] | [9] | [10] | [19]
inactive: all other assays above

CCCCNC(=O)NS(=O)(=O)c1ccc(N)cc1
inactive: [9]

CCOC(=S)SSC(=S)OCC
inactive: [7] | [3]

COc1ccc(NC(=O)CC(C)=O)cc1
inactive: [7] | [2] | [8] | [6]

NCCOCCO
inactive: [2] | [5] | [8] | [6] | [4]

COC(C)CCO (stereo not drawn)
inactive: [10] | [9] | [7] | [2] | [8] | [4]
active: [6] 53.7 µM | [3] 4.07 µM

Cc1ccc(C(=O)O)o1
inactive: [2] | [8] | [3] | [4]

O=C1C(c2[nH]c3ccc(S(=O)(=O)O)cc3c2O)=Nc2ccc(S(=O)(=O)O)cc21
inactive: [2] | [8] | [4]

CCCCCCOC(=O)CCCCC
inactive: [10] | [9] | [7] | [2] | [5] | [6]

CC[C@]12CCCN3CCc4c(n(c5ccccc45)[C@@](O)(C(=O)OC)C1)[C@@H]32
inactive: [3]
active: [2] 2.99 µM | [4] 28.5 µM

N#Cc1nc(Cl)c(Cl)c(Cl)c1Cl
active: [7] 0.206 µM | [8] 2.56 µM
inactive: [5] | [6]

CC1(C)OC[C@@H]2O[C@@]3(C(=O)O)OC(C)(C)O[C@H]3[C@@H]2O1
inactive: [9] | [2] | [8]

CC(C)(CO)[N+](=O)[O-]
inactive: [7] | [2] | [5] | [4]

CC(=O)[O][Al][O]C(C)=O
inactive: [2] | [5] | [4]
active: [3] 44.5 µM

O=C(O)c1ccc(C(=O)O)cc1
inactive: [2] | [8] | [4]

CCCCC[Si](OCC)(OCC)OCC
active: [2] 7.48 µM
inactive: [9] | [7] | [8] | [3]

Cc1cccc(C)c1[N+](=O)[O-]
inactive: [10] | [9] | [2] | [5] | [8] | [6] | [4]

C=CC(C)(C)O
inactive: [7] | [2] | [6] | [3]

CNCCO
inactive: [7] | [2] | [4]

CC(=O)C=CC1=C(C)CCCC1(C)C
active: [7] 14.1 µM | [2] 1.02 µM | [3] 43.9 µM

C=C(C)C(=O)NCCCN(C)C
inactive: [2] | [5] | [6] | [4]

CCCCCCCCCOC(C)=O
inactive: [7] | [2] | [3] | [4]

O=c1[nH]c(=O)n([C@H]2CCCO2)cc1F
inactive: [7] | [4]

CN(C)CCCN
inactive: [7] | [2] | [6] | [3] | [4]

O=C(O)c1ccc([N+](=O)[O-])cc1
not listed: [1] | [2] | [5] | [6] | [7] | [8] | [9] | [10]
inactive: all other assays above

C=C(C)[C@@H]1CC[C@@H](C)C[C@@H]1O
inactive: [6]

— PubChem BioAssay (EPA / NIEHS)
